In PubChem BioAssay AID1851 (National Center for Advancing Translational Sciences (NCATS), 2009):
About 4,000 (25%) of roughly 16,000 compounds were called active. Inconclusive results (about 26%) are left out. Calls come from the whole dose curve; as a rule, active = well fitted curve in the direction sought with a large enough effect; inconclusive = small, poorly fitted or top-dose-only effect, or effect the other way; inactive = no such curve, though single readings can be large or run the other way. Only a sample is shown.

Target: Cytochrome P450 2C9 (Homo sapiens) (UniProt P11712)
Experiment: Cytochrome panel assay with activity outcomes
Conditions: recombinant CYP, pro-luciferin dealkylation, luminescence, p450-cyp2c9; series mostly up to 57.1 µM; activity, negative = inhibition: at the top concentration
% is set by controls: 0 for no effect and ±100 for the full control effect.

Chain of Cytochrome P450 2C9 (Homo sapiens) (P11712 whole entry, looked up): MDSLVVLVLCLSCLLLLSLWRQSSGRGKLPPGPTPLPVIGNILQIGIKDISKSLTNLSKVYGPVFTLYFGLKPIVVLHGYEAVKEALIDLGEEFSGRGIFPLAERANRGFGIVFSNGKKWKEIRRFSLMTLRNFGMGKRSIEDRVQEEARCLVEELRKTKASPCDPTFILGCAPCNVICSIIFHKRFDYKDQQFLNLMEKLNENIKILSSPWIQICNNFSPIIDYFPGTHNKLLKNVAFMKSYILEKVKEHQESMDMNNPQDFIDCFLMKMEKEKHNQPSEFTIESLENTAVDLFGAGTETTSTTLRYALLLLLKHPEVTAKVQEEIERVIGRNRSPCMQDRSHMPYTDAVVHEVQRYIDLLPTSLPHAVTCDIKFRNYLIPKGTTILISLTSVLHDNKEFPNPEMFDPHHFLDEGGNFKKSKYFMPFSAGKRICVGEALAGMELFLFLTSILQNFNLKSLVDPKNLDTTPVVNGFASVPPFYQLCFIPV

Compound	activity, negative = inhibition	AC50
COc1ccc2nc(N)sc2c1	-0.783% (inactive)	–
FC(F)(F)c1ccccc1-c1nc(NC2CC2)c2ccccc2n1	12.1% [at 2.29 µM] (inactive)	–
O=C1c2ccccc2CCC12N=NCC2c1ccc(Cl)cc1 (stereo unspecified)	–	14.1 µM (active)
C[C@H]1C[C@H]2[C@H]3CCC4=CC(=O)C=C[C@@]4(C)[C@]3(F)[C@H](O)C[C@]2(C)[C@@]1(O)C(=O)COP(=O)(O)O	23.1% [at 11.4 µM] (inactive)	–
COc1ccc(-n2c(=O)cnc3cnc(Oc4cccc(Cl)c4)nc32)cc1	-9.85% (inactive)	–
Nc1nc(SCc2ccc([N+](=O)[O-])cc2)c2ncn([C@@H]3O[C@@H](CO)[C@@H](O)[C@H]3O)c2n1	13.2% (inactive)	–
CN(CCC(=O)O)S(=O)(=O)c1ccccc1	22.4% [at 11.4 µM] (inactive)	–
Cc1noc(C)c1COc1cccc(C(=O)OCC(=O)N2CC(=O)Nc3ccccc32)c1	–	3.55 µM (active)
COc1ccc(Oc2nccc(-c3ccc(F)cc3)c2C#N)cc1	-16.3% (inactive)	–
O=C(Nc1cccc(F)c1)N1CCCC2(CCNCC2)C1	-19.3% (inactive)	–
c1nc(N2CCNCC2)c2cc(-c3ccc4c(c3)OCO4)ccc2n1	14.4% [at 2.29 µM] (inactive)	–
CC1=C(C(=O)OCc2ccccc2)C(c2ccc3ccccc3c2)NC(=O)N1CCCCCC(=O)O (stereo unspecified)	–	7.94 µM (active)
CN1CCN(c2ncc3nc(-c4ccc(F)cc4)c(=O)n(C4CC4)c3n2)CC1	–	12.6 µM (active)
Cc1ccc2c(CC(=O)OCc3cc(=O)n4c(n3)sc3ccccc34)coc2c1	–	7.94 µM (active)
C[C@H]1COC(=O)[C@H]2CCCN2C(=O)[C@@H](C)COC(=O)[C@H](Cc2ccccc2)NC1=O	13.4% [at 11.4 µM] (inactive)	–
Cc1nn(Cc2c(Cl)cccc2Cl)c(C)c1NC(=O)c1cnn2c(C(F)F)cc(-c3ccccc3)nc12	–	1.26 µM (active)
C=CC[C@@H]1C=C[C@H](ON=C(C)C)[C@H](CO)O1	12% [at 11.4 µM] (inactive)	–
CCCCCCC1CC(C)(/C(C)=N/NC(N)=O)OC1=O (stereo unspecified)	–	22.4 µM (active)
O=C(CCN1CCCCC1)N1CCc2c([nH]c3ccccc23)[C@H]1c1cccnc1	2.98% [at 11.4 µM] (inactive)	–
CCCn1c(C)nc2c(c1=O)c1nc3ccccc3nc1n2CCC1=CCCCC1	–	5.62 µM (active)
CCC(=O)Nc1ccccc1C(=O)OCC(=O)c1cccc2ccccc12	–	2.24 µM (active)

Compound	activity, negative = inhibition	AC50
O=C1C=C(NCCc2cc(Br)c(O)c(Br)c2)C(=O)c2ncccc21	–	1.58 µM (active)
COc1cccc(NS(=O)(=O)c2ccc3[nH]cc(C(=O)NCCN4CCOCC4)c(=O)c3c2)c1	–	7.94 µM (active)
CC(C)N(C(=O)CSc1nc2ccccc2n1-c1ccccc1)C(C)C	–	15.8 µM (active)
CN(Cc1ccco1)c1cc(-c2ccccc2Cl)ncn1	-2.34% [at 2.29 µM] (inactive)	–
Cc1ccc(-n2c3c(c(=O)[nH]c2=O)C(NS(=O)(=O)c2ccc(C)cc2)(C(F)(F)F)C(=O)N3)cc1 (stereo unspecified)	-22.2% (inactive)	–
CCCn1c(N)[n+](CC(=O)c2ccco2)c2ccccc21	-34% (inactive)	–
O=C(Nc1ccc2ncccc2c1)Nc1ccc2ncccc2c1	4.23% [at 11.4 µM] (inactive)	–
CCOC(=O)/C(C#N)=C1/C=CN(C)C=N1	-14.9% (inactive)	–
O=C(Nc1ccccc1)OC[C@H](CN1CCCCC1)OC(=O)Nc1ccccc1	-19.8% [at 25.6 µM] (inactive)	–
CCOC(=O)C1=C(C)NC2=C(C(=O)C(C(=O)OCC)C(c3ccc(OC)cc3)C2)C1c1ccccn1 (stereo unspecified)	–	8.91 µM (active)
O=C(CSCc1cccc(Br)c1)N/N=C/c1ccc2c(c1)OCO2	–	10 µM (active)
O=C(Nc1cccc(-c2nc3ncccc3o2)c1)c1sc2cc(Cl)ccc2c1Cl	-23% (inactive)	–
C[C@H](CN(C)C)C(O)(c1ccccc1)c1ccccc1	-5.45% [at 11.4 µM] (inactive)	–
Cc1cc(C)cc(C(=O)N(C)[C@H](Cc2ccc(-c3ccccc3)cc2)C(=O)N[C@@H](Cc2c[nH]c3ccccc23)C(=O)O)c1	-24.1% (inactive)	–
COc1ccc(C(=O)N2CCC3(CC2)CCN(c2ncccn2)CC3)cc1	-29.8% (inactive)	–
N#Cc1cccc(-c2cncnc2NCc2cccnc2)c1	6.75% [at 2.29 µM] (inactive)	–
ON(CCc1ccccn1)Cc1ccccc1	-2.37% [at 11.4 µM] (inactive)	–
COc1ccc(O[C@H]2C=C[C@@H](c3ccccc3)O[C@@H]2CO/N=C\[C@@H](C)[C@H](OCc2ccccc2)C(C)C)cc1	-24.2% [at 11.4 µM] (inactive)	–
Oc1ccc2ccccc2c1/C=C\c1ccc2c(Br)cc(Br)c(O)c2n1	–	2.51 µM (active)
C[C@@H](CC(=O)O)[C@@H](N)C(=O)O	-21.2% (inactive)	–
N=C(N)N1CCc2ccccc2C1	-9.55% [at 25.6 µM] (inactive)	–

Compound	activity, negative = inhibition	AC50
C[N+]1(CC(=O)OCCCc2ccccc2)CCOCC1	-7.29% (inactive)	–
Cc1cccc(NC(=S)N2CCC(N(C)CC3CCCO3)CC2)c1C (stereo unspecified)	–	inactive
O=C(c1cnccn1)N1CCC[C@@]2(CCN(Cc3ccncc3)C2)C1	–	10 µM (active)
Nc1ccc(C(=O)C[C@H](N)C(=O)O)cc1O	-13.6% [at 11.4 µM] (inactive)	–
COc1ccc(-n2c(=O)cnc3cnc(Oc4ccccc4)nc32)cc1	-20% (inactive)	–
Cc1ccc(NC(=O)C2(NC(=O)c3cccc(N4C(=O)CSC4c4ccccc4)c3)CCCCC2)cc1 (stereo unspecified)	–	1.41 µM (active)
COc1ccc(-c2cn3c(C)c(C(=O)NCCN4CCOCC4)sc3n2)cc1	–	7.94 µM (active)
COCCNc1nc(-c2c(C)noc2C)nc2ccccc12	15% [at 2.29 µM] (inactive)	–
COc1cccc(/C=N\NC(=O)C2C(=O)NCC2c2ccccc2)c1O (stereo unspecified)	–	14.1 µM (active)
CCN(CC)C(=O)Cn1cnc([N+](=O)[O-])n1	-10.1% (inactive)	–
O=C(c1ccco1)N1CCN(c2cc(=O)n(C3CCCCC3)c(=O)[nH]2)CC1	-1.48% (inactive)	–
C/C(=N\n1nnnc1Nc1ccccc1)c1ccc(N)cc1	–	11.2 µM (active)
N#Cc1c(-c2ccccc2)ccnc1Oc1ccccc1	–	7.08 µM (active)
Cc1ccc(OCCCC(=O)NCc2ccco2)cc1	–	14.1 µM (active)
CCc1ccc(C(C(=O)NCc2ccc(OC)cc2)N(CCOC)C(=O)Cc2cccs2)cc1 (stereo unspecified)	–	10 µM (active)
CC(=O)Nc1ccc(NC(=O)CC2Nc3cccc4cccc(c34)NC2=O)cc1 (stereo unspecified)	–	5.01 µM (active)
Cc1ccccc1OCC(=O)Nc1ccc(N2CCN(C(=O)C(C)C)CC2)c(Cl)c1	–	3.98 µM (active)
C=CCCCCCCCCC(=O)Nc1c[nH]c(=O)[nH]c1=O	-17.1% (inactive)	–
CCOC(=O)c1c(NC(=O)Nc2ccccc2)sc(C)c1C	–	3.55 µM (active)
